Experimental data from PubChem BioAssay (NCATS).
Records with an inconclusive call do not appear. Activity calls are given as the source filed them. Calls come from the whole dose curve; as a rule, active = well fitted inhibition curve with a large enough effect; inconclusive = small, poorly fitted or top-dose-only effect; inactive = flat fitted curve, though single readings scatter.

test: qHTS of Trypanosoma Brucei Inhibitors: LOPAC Validation (AID 624147); details: purified enzyme assay, luminescence, 45 min; series mostly up to 57.5 µM
Excerpt: Members of the Trypanosomatidae family of parasitic protozoans cause a spectrum of diseases throughout the tropical and subtropical world. Sleeping sickness, caused by two subspecies of Trypanosoma brucei, is endemic to areas of sub-Saharan Africa, while Chagas' disease, a manifestation of Trypanosoma cruzi infection, is prevalent throughout Central and South America. In addition, many species of Leishmania are responsible for a range of cutaneous and visceral diseases, causing ulcers, destructive lesions and kalaazar, a lethal infection of the viscera. These diseases cause severe public health and economic burdens on populations that are often already caught in a tragic cycle of poverty, poor nutrition and disease. Collectively, parasites of the trypanosomatid family infect 30 million people worldwide (~500 million live in endemic areas), and account for ~130K deaths annually. Existing treatments have developed little in the past 50 years, and suffer from toxicity, poor efficacy and resistance; the goal of this project is to develop lead drugs that will be suitable for entry into pre-clinical trials.
Glycolysis in axenically cultured T. cruzi, representing the intracellular pathogenic stage, is also essential for these parasites. {Engel, 1987} This project aims to discover and optimize selective inhibitors of the glycolytic enzyme pyruvate kinase (PYK) from Trypanosoma brucei, the parasite that causes sleeping sickness. […] Trypanosomatid PYKs show significant differences from their human counterparts including only 47-50% sequence identity and different allosteric and activation properties.{Callens, 1992} To this end, a qHTS was done against the MLSMR to discover inhibitors.
NIH Molecular Libraries Probe Production Network [MLPCN]
NIH Chemical Genomics Center [NCGC]
PI Name: Malcolm Walkinshaw, University of Edinburgh
2 uL of TbPYK/substrate buffer (columns 1-3, 5-48) are dispensed into Greiner white solid bottom 1536-well assay plates; column 4 receives only TEA buffer as 0x TbPYK controls. Compounds are then transferred via Kalypsys pin tool equipped with 1536-pin array (10 nL slotted pins, V&P Scientific, San Diego, CA). Following addition of compound, 2 uL of ADP (130 uM final concentration, all columns) is added to initiate the reaction. The plates are then incubated at room temperature for 45 minutes. Kinase-Glo Plus reagent is added (3 uL) and plates incubated for 10 minutes, before being transferred to a ViewLux high-throughput CCD imager (PerkinElmer) wherein single end-point measurements of luminescence are acquired using a clear filter. All reagents are diluted in an assay buffer consisting of 50 mM TEA (pH 7.2), 100 mM KCl, 10 mM MgCl2, 0.05% BSA and 0.01% Tween-20.
All screening operations will be performed on a fully integrated robotic system (Kalypsys, San Diego, CA) containing one RX-130 and two RX-90 anthropomorphic robotic arms (Staeubli, Duncan, SC). Library plates will be screened starting from the lowest and proceeding to the highest concentration. Vehicle-only plates, with DMSO being pin-transferred to columns 5-48, will be inserted uniformly at the beginning and the end of each library in order to monitor and record any shifts in the background, which can be affected by reagent dispensers or loss in enzyme activity over time. Screening data will be corrected, normalized, and concentration-effect relationships will be derived by using publicly-available curve fitting algorithms developed in-house (http://ncgc.nih.gov/pub/openhts).

SMILES | outcome
CCN(CC)CCCC(C)Nc1ccnc2cc(Cl)ccc12 (stereo not given) | inactive
NC[C@H](O)c1ccc(O)c(O)c1 | inactive
Cc1cc2c(C(C)C)c(O)c(O)c(C=O)c2c(O)c1-c1c(C)cc2c(C(C)C)c(O)c(O)c(C=O)c2c1O | inactive
CN1CCN(CCCN2c3ccccc3Sc3ccc(C(F)(F)F)cc32)CC1 | inactive
CC(C)C[C@H](NC(=O)[C@@H](O)[C@H](N)Cc1ccccc1)C(=O)O | inactive
O=C(O)COCCN1CCN(C(c2ccccc2)c2ccc(Cl)cc2)CC1 (stereo not given) | inactive
O=C(Nc1nc2ccccc2n1CCN1CCOCC1)c1cccc([N+](=O)[O-])c1 | inactive
Nc1ccc(S(=O)(=O)Nc2ccnn2-c2ccccc2)cc1 | inactive
Cc1[nH]c(=O)c(C#N)cc1-c1ccncc1 | inactive
Nc1nc2ccc(OC(F)(F)F)cc2s1 | inactive
CCn1cc(C(=O)O)c(=O)c2cc(F)c(N3CCNC(C)C3)c(F)c21 (stereo not given) | inactive
NC(N)=NC(=O)c1nc(Cl)c(N)nc1N | inactive
Cn1cnc([N+](=O)[O-])c1Sc1ncnc2nc[nH]c12 | inactive
Cc1cccc(-c2[nH]c(C(C)(C)C)nc2-c2ccc3nccnc3c2)n1 | inactive
NS(=O)(=O)c1cc2c(cc1Cl)NC=NS2(=O)=O | inactive
Nc1nc2c(ncn2COCCO)c(=O)[nH]1 | inactive
OC(CCN1CCCCC1)(c1ccccc1)C1CC2C=CC1C2 (stereo not given) | inactive
NCCCC(N)(C(=O)O)C(F)F (stereo not given) | inactive
CCOC(=O)C1=C[C@]2(CC)CCCN3CCc4c(n1c1ccccc41)[C@@H]32 | inactive
O=c1[nH]cnc2[nH]ncc12 | inactive

SMILES | outcome
NNCCc1ccccc1 | inactive
Cc1cn[nH]c1 | inactive
N[C@@H]1CONC1=O | inactive
O=C1CCc2cc(OCCCCc3nnnn3C3CCCCC3)ccc2N1 | inactive
CCOC(=O)N1CCC(=C2c3ccc(Cl)cc3CCc3cccnc32)CC1 | inactive
CC(C)(Sc1ccc(CCN(CCCCC2CCCCC2)C(=O)NC2CCCCC2)cc1)C(=O)O | inactive
CCCCNc1cc(C(=O)O)cc(S(N)(=O)=O)c1Oc1ccccc1 | inactive
O=NN(CCCl)C(=O)NCCCl | inactive
Cc1[nH]c(=O)c(C#N)cc1-c1ccc2nccn2c1 | inactive
Oc1ccc(C2CNCCc3c2cc(O)c(O)c3Cl)cc1 (stereo not given) | inactive
Cc1ccccc1C(OCCN(C)C)c1ccccc1 (stereo not given) | inactive
NCCc1ccc(O)c(O)c1 | inactive
C1COC(NC(C2CC2)C2CC2)=N1 | inactive
CC(=O)Oc1ccccc1C(=O)O | inactive
CC(C)NCC(O)COc1ccc(COCCOC(C)C)cc1 (stereo not given) | inactive
C[C@]12CCC(=O)C=C1CC[C@@H]1[C@@H]2[C@@H](O)C[C@@]2(C)[C@H]1CC[C@]2(O)C(=O)CO | inactive
Cc1oncc1C(=O)Nc1ccc(C(F)(F)F)cc1 | inactive
CNC[C@H](O)c1cccc(O)c1 | inactive
CC(C[N+](C)(C)C)OC(N)=O (stereo not given) | inactive
c1ccc([C@H]2CN3CCSC3=N2)cc1 | inactive
